Measured values published in the supplement of paper PMC6555819.

Assays:
Experiment in all cases: PBM binding z-score (relative to random genomic background probes); higher = stronger binding; sequences stand for … in GC…GCGATTGACAGCGTAGAATGAAGG
[1] = test system: PPARg:RXRa DBDmut IVT, anti-RXR (DBD mutation: RXRa K156A/R161A, NR concentration 270 nM, RXRa partner concentration 90 nM)
In short: (§1)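 Binding z-scores take random background probes as their reference. They come from custom Agilent 4×180K protein-binding microarrays incubated 1 h with ligand-free nuclear receptor dimers, with antibodies against each partner (one per run) detecting binding. Scanned fluorescence was regression-normalized.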

[2] = test system: PPARg:RXRa IVT, anti-PPARg (NR concentration 270 nM, RXRa partner concentration 90 nM)
In short: as §1

[3] = test system: PPARg homodimer (NR concentration 180 nM)
In short: as §1

[4] = test system: PXR:RXRa (NR concentration 270 nM, RXRa partner concentration 90 nM)
In short: as §1

[5] = test system: PXR homodimer (NR concentration 270 nM)
In short: as §1

[6] = test system: RARa:RXR (NR concentration 270 nM, RXRa partner concentration 90 nM)
In short: as §1

[7] = test system: RARa homodimer (NR concentration 270 nM)
In short: as §1

[8] = test system: RARb:RXRa (NR concentration 270 nM, RXRa partner concentration 90 nM)
In short: as §1

[9] = test system: RARb homodimer (NR concentration 270 nM)
In short: as §1

[10] = test system: RARg:RXRa (NR concentration 270 nM, RXRa partner concentration 90 nM)
In short: as §1

[11] = test system: RARg homodimer (NR concentration 270 nM)
In short: as §1

[12] = test system: RXRa DBDmut IVT, anti-RXR (DBD mutation: RXRa K156A/R161A, NR concentration 90 nM)
In short: as §1

[13] = test system: RXRa homodimer (NR concentration 180 nM)
In short: as §1

[14] = test system: THRa:RXRa (NR concentration 90 nM, RXRa partner concentration 90 nM)
In short: as §1

[15] = test system: THRa homodimer (NR concentration 90 nM)
In short: as §1

[16] = test system: VDR homodimer (NR concentration 270 nM)
In short: as §1

CCGAGTAGGTTACGAGGGAGCATTCAGTGCGAAT
PBM binding z-score [1]: 4.73
PBM binding z-score [2]: 3.51
PBM binding z-score [3]: 0.106
PBM binding z-score [4]: 0.602
PBM binding z-score [5]: 0.000491
PBM binding z-score [6]: 0.506
PBM binding z-score [7]: -0.145
PBM binding z-score [8]: 0.887
PBM binding z-score [9]: 0.337
PBM binding z-score [10]: 0.625
PBM binding z-score [11]: 0.53
PBM binding z-score [12]: 0.00513
PBM binding z-score [13]: 0.6
PBM binding z-score [14]: 0.829
PBM binding z-score [15]: -0.661
PBM binding z-score [16]: -0.171

CCGATTAGGTTACGAGGGGGCATTCAGTGCGAAT
PBM binding z-score [1]: 3.12
PBM binding z-score [2]: 3.4
PBM binding z-score [3]: 1.22
PBM binding z-score [4]: 4.69
PBM binding z-score [5]: 3.98
PBM binding z-score [6]: 2.28
PBM binding z-score [7]: 0.441
PBM binding z-score [8]: 2.49
PBM binding z-score [9]: 2.56
PBM binding z-score [10]: 3.12
PBM binding z-score [11]: 2.54
PBM binding z-score [12]: 1.96
PBM binding z-score [13]: 1.52
PBM binding z-score [14]: 3.91
PBM binding z-score [15]: 1.57
PBM binding z-score [16]: 2.8

TCGAGTAGGTTACGGGGGCACTCAGGGATGAAGA
PBM binding z-score [1]: 4.71
PBM binding z-score [2]: 6.2
PBM binding z-score [3]: 2.56
PBM binding z-score [4]: 2.71
PBM binding z-score [5]: 0.594
PBM binding z-score [6]: 3.05
PBM binding z-score [7]: -0.263
PBM binding z-score [8]: 2.65
PBM binding z-score [9]: 2.3
PBM binding z-score [10]: 3.39
PBM binding z-score [11]: 2.3
PBM binding z-score [12]: 1.2
PBM binding z-score [13]: 2.84
PBM binding z-score [14]: 3.4
PBM binding z-score [15]: 1.09
PBM binding z-score [16]: 1.68

CTATGTAGGTTAAGGGGGACATTCAGTTTGAAAG
PBM binding z-score [1]: 7.33
PBM binding z-score [2]: 7.62
PBM binding z-score [3]: 2.11
PBM binding z-score [4]: 2.48
PBM binding z-score [5]: 5.75
PBM binding z-score [6]: 1.65
PBM binding z-score [7]: 1.11
PBM binding z-score [8]: 2.1
PBM binding z-score [9]: 1.99
PBM binding z-score [10]: 1.81
PBM binding z-score [11]: 1.7
PBM binding z-score [12]: 1.47
PBM binding z-score [13]: 1.39
PBM binding z-score [14]: 2.23
PBM binding z-score [15]: 1.37
PBM binding z-score [16]: 2.64

CTATGTAGATTAAGGGGGTCATTCAGTTTGAAAG
PBM binding z-score [1]: 3.6
PBM binding z-score [2]: 4.97
PBM binding z-score [3]: 4.49
PBM binding z-score [4]: 5.56
PBM binding z-score [5]: 10.4
PBM binding z-score [6]: 5.56
PBM binding z-score [7]: 3.01
PBM binding z-score [8]: 3.42
PBM binding z-score [9]: 3.68
PBM binding z-score [10]: 4.14
PBM binding z-score [11]: 2.94
PBM binding z-score [12]: 2.82
PBM binding z-score [13]: 5.19
PBM binding z-score [14]: 3.74
PBM binding z-score [15]: 2.37
PBM binding z-score [16]: 5.58

TCGAGTAGGTTACGGGGGCATTCGGGGATGAAGA
PBM binding z-score [1]: 5.16
PBM binding z-score [2]: 5.85
PBM binding z-score [3]: 3.02
PBM binding z-score [4]: 3.55
PBM binding z-score [5]: 2
PBM binding z-score [6]: 3.36
PBM binding z-score [7]: 0.243
PBM binding z-score [8]: 2.54
PBM binding z-score [9]: 2.34
PBM binding z-score [10]: 3.52
PBM binding z-score [11]: 2.38
PBM binding z-score [12]: 1.85
PBM binding z-score [13]: 2.92
PBM binding z-score [14]: 4.01
PBM binding z-score [15]: 1.63
PBM binding z-score [16]: 3.83

CTATGTAGGTTAAGGGGGCCATTCAGTTTGAAAG
PBM binding z-score [1]: 7.13
PBM binding z-score [2]: 7.17
PBM binding z-score [3]: 1.77
PBM binding z-score [4]: 2.69
PBM binding z-score [5]: 3.67
PBM binding z-score [6]: 2.17
PBM binding z-score [7]: 0.379
PBM binding z-score [8]: 1.94
PBM binding z-score [9]: 1.71
PBM binding z-score [10]: 2.17
PBM binding z-score [11]: 1.78
PBM binding z-score [12]: 1.21
PBM binding z-score [13]: 1.73
PBM binding z-score [14]: 2.02
PBM binding z-score [15]: 0.914
PBM binding z-score [16]: 1.98

CCGAGTAGGTTACGAGGGGGCATTGAGTGCGAAT
PBM binding z-score [1]: 4.78
PBM binding z-score [2]: 4.42
PBM binding z-score [3]: 1.95
PBM binding z-score [4]: 5.05
PBM binding z-score [5]: 8.74
PBM binding z-score [6]: 2.91
PBM binding z-score [7]: 0.485
PBM binding z-score [8]: 2.02
PBM binding z-score [9]: 1.96
PBM binding z-score [10]: 3.29
PBM binding z-score [11]: 2.3
PBM binding z-score [12]: 1.46
PBM binding z-score [13]: 2.21
PBM binding z-score [14]: 3.98
PBM binding z-score [15]: 0.378
PBM binding z-score [16]: 3.76

CCGAGTAGATTACGAGGGGGCATTCAGTGCGAAT
PBM binding z-score [1]: 0.434
PBM binding z-score [2]: 0.871
PBM binding z-score [3]: 0.638
PBM binding z-score [4]: 2.73
PBM binding z-score [5]: 3.64
PBM binding z-score [6]: 1.79
PBM binding z-score [7]: -0.0773
PBM binding z-score [8]: 0.973
PBM binding z-score [9]: 1.12
PBM binding z-score [10]: 1.31
PBM binding z-score [11]: 0.84
PBM binding z-score [12]: 1.36
PBM binding z-score [13]: 0.919
PBM binding z-score [14]: 1.85
PBM binding z-score [15]: -0.0543
PBM binding z-score [16]: 3.03

CCGAGTAGGTTACGAGGGTGCATTCAGTGCGAAT
PBM binding z-score [1]: 4.66
PBM binding z-score [2]: 3.87
PBM binding z-score [3]: 0.357
PBM binding z-score [4]: 4.47
PBM binding z-score [5]: 4.3
PBM binding z-score [6]: 0.897
PBM binding z-score [7]: -0.753
PBM binding z-score [8]: 1.13
PBM binding z-score [9]: 0.573
PBM binding z-score [10]: 0.908
PBM binding z-score [11]: 0.734
PBM binding z-score [12]: 0.804
PBM binding z-score [13]: 1.18
PBM binding z-score [14]: 1.71
PBM binding z-score [15]: -0.985
PBM binding z-score [16]: 3.12

TCGAGTTGGTTACGGGGGCATTCAGGGATGAAGA
PBM binding z-score [1]: 2.18
PBM binding z-score [2]: 3.75
PBM binding z-score [3]: 1.79
PBM binding z-score [4]: 3.22
PBM binding z-score [5]: 3.31
PBM binding z-score [6]: 2.3
PBM binding z-score [7]: 0.444
PBM binding z-score [8]: 1.97
PBM binding z-score [9]: 1.6
PBM binding z-score [10]: 2.49
PBM binding z-score [11]: 1.71
PBM binding z-score [12]: 2.61
PBM binding z-score [13]: 1.89
PBM binding z-score [14]: 3.74
PBM binding z-score [15]: 1.87
PBM binding z-score [16]: 4.57

CCGAGTAGGTTACGAGGGGGCGTTCAGTGCGAAT
PBM binding z-score [1]: 5
PBM binding z-score [2]: 4.63
PBM binding z-score [3]: 1.55
PBM binding z-score [4]: 4.3
PBM binding z-score [5]: 3.24
PBM binding z-score [6]: 2.59
PBM binding z-score [7]: 0.353
PBM binding z-score [8]: 1.72
PBM binding z-score [9]: 1.42
PBM binding z-score [10]: 2.52
PBM binding z-score [11]: 1.89
PBM binding z-score [12]: 1.17
PBM binding z-score [13]: 1.42
PBM binding z-score [14]: 3.16
PBM binding z-score [15]: 0.485
PBM binding z-score [16]: 2.88

CTATGTACGTTAAGGGGGTCATTCAGTTTGAAAG
PBM binding z-score [1]: 3.42
PBM binding z-score [2]: 5.2
PBM binding z-score [3]: 3.11
PBM binding z-score [4]: 5.68
PBM binding z-score [5]: 9.08
PBM binding z-score [6]: 5.5
PBM binding z-score [7]: 1.37
PBM binding z-score [8]: 3.45
PBM binding z-score [9]: 3.65
PBM binding z-score [10]: 4.57
PBM binding z-score [11]: 3.69
PBM binding z-score [12]: 2.99
PBM binding z-score [13]: 5.04
PBM binding z-score [14]: 3.86
PBM binding z-score [15]: 2.71
PBM binding z-score [16]: 5.96
